In PubChem BioAssay AID1863 (Southern Research Specialized Biocontainment Screening …, 2009):
Out of some 300,000 compounds screened, about 480 (0.16%) were called active.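 The calls were made as follows: active = inhibition over 29.93%, a cutoff 3 SD above the screen mean, later confirmed by dose response; inconclusive = inhibition over 29.93% but no dose response follow-up; inactive = inhibition at most 29.93% or unconfirmed.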 The list is a sample of the results. Potency and affinity values are given separately. Peptide text beside a SMILES is read from it. * marks the point of attachment. Boc = CC(C)(C)OC(=O)*

assay: PhoP-dependent GFP reporter repression – Salmonella Typhimurium, primary screen (AID 1863);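 also: 0% = low Mg2+ inducing control and 100% = high Mg2+ repressing control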; conditions: S. Typhimurium PhoP-regulated promoter GFP reporter, 4 h; at 50 µM; active compounds read high

inhibition, inactive:
Cc1ccccc1CSc1nnc(-c2ccncc2)n1C 1.82%
COc1ccccc1C(=O)NCCC(=O)NC(C)c1ccc(-n2ccnc2)cc1 (centres undefined) 9.9%
CCCCCC[N+](C)(C)CCSSCC[N+](C)(C)CCCCCC -6.44%
C[N+](C)(C)CCCCCC[N+](C)(C)C -9.93%
C[N+](C)(C)CCCCCCCCCC[N+](C)(C)C -6.25%
C#CC[N+](C)(C)CCCCCCCCCC 8.05%
CCN(CC)CCCNC(=O)c1c(O)c2cc(F)cc3c2n(c1=O)C(C)CC3 (centres undefined) 8.52%
CN1CCN(c2c(F)cc3c(=O)c(C(=O)O)cn4c3c2SCC4)CC1 -8.39%
CC1CCc2cc(F)cc3c(O)c(C(=O)NCCN(C)C)c(=O)n1c23 (centres undefined) 2.46%
O=C(c1cncc(Br)c1)N1CCN(S(=O)(=O)c2ccccc2C(F)(F)F)CC1 -1.26%
Cc1ccc(C(=O)N/C(=C\c2cccnc2)C(=O)N2CCCC2)cc1 -6.95%
Cc1ccc(C2=Nc3ccccc3NC(C)(c3ccc(C)o3)C2)o1 (centres undefined) -5.88%
Cc1nnsc1S(=O)c1ccc(Cl)c(Cl)c1 (centres undefined) 3.99%
N#Cc1ccccc1CSCCNC(=O)Cc1c(F)cccc1Cl -5.66%
COc1cccc(Cn2c(C3CC3)nc3ccc(NC(=O)c4ccco4)cc3c2=O)c1 -9.67%
Cc1ccc(-c2nn(-c3ccccc3)cc2CSC(=N)N)cc1 2.16%
OCc1cn(-c2ccccc2)nc1-c1ccc(-c2nn(-c3ccccc3)cc2CO)cc1 14.7%
OCc1cn(-c2ccccc2)nc1-c1ccc(Br)cc1 -1.5%
O=C(O)Cc1cn(-c2ccccc2)nc1-c1ccccc1 -1.05%
CC1=Nn2c(nc3sc4c(c3c2=O)CCCC4)SC1 -2.64%
Cc1cnc(NC(=O)c2ccncc2)s1 1.84%
C=CCOC(=O)C1=C[C@@H](c2ccc(Br)cc2)[C@H](CCCO)[C@@H](OCC)O1 -3.82%
COc1cc(NS(=O)(=O)c2ccc(NS(=O)(=O)c3ccc(C)cc3)cc2)nc(OC)n1 12.1%
COCC(=O)Nc1ccc(N2CCN(c3ccccc3)CC2)c(F)c1 21.5%
Cc1ccc(SCCc2ccc(C)nc2)cc1 9.59%
CCNC(=S)NNC(=O)c1ccccc1Cl 8.03%
COCCCNC(=S)NNC(=O)c1ccccn1 8.59%
C=CCOC(=O)C1=C(C)NC(SCC(=O)Nc2nccs2)=C(C#N)C1c1cccs1 (centres undefined) -14.1%
CCOC(=O)Cn1cnc2sc(C(=O)OC)c(C)c2c1=O -1.36%
O=C(CCS(=O)(=O)c1ccccc1)Nc1ncc([N+](=O)[O-])s1 11.2%
Cc1ccc(NC(=O)Nc2ccccc2)cc1[N+](=O)[O-] -2.21%
O=C(Nc1ccccc1)Nc1ccc(F)c([N+](=O)[O-])c1 8.9%
O=C(Nc1ccc(Cl)c(Cl)c1)Nc1ccccc1C(=O)O 4.95%
O=C(Nc1ncc([N+](=O)[O-])s1)c1ccccc1Br -1.22%
O=C(Nc1ccc(Cl)c(Cl)c1)Nc1ccccn1 8.31%
CCN(CC)P(=O)(c1ccccc1)c1c(C)nc2ccccn12 (centres undefined) -1.09%
CC12CCC(C(=O)NC3CCCC3)(CC1=O)C2(C)C (centres undefined) -12.7%
COc1ccc(-c2nnn(CC(=O)N(CC3CCCO3)C(C(=O)NC(C)(C)C)c3ccco3)n2)cc1OC (centres undefined) 2.77%
COCCCNC(=O)CN(c1cc(Cl)cc(Cl)c1)S(C)(=O)=O -4.71%
N#CCOc1nc(N2CCOCC2)nc(N2CCOCC2)n1 -1.4%
COc1ccc(CN(CC(=O)NCC2CCCO2)C(=O)CNS(=O)(=O)c2ccc(C)cc2)cc1 (centres undefined) -1.33%
CC(NC(=O)C1CCN(S(=O)(=O)c2ccc3nc4c(c(C(=O)O)c3c2)CCCC4)CC1)c1ccccc1 (centres undefined) -8.3%
CCN(CC)S(=O)(=O)c1ccc(OC)c(NS(=O)(=O)Cc2ccccc2)c1 6.46%
O=C(O)c1cccc(Nc2ncnc3sccc23)c1 -0.32%
COc1ccccc1N1CCN(CC(=O)c2c(C)[nH]c3cc(C)ccc23)CC1 -0.55%
CC(C)c1nnc(NC(=O)c2ccc(S(=O)(=O)N3CCOCC3)cc2)s1 -9.01%
O=C(NCCC1=CCCCC1)c1ccc2c(c1)N(Cc1ccccc1)C(=O)CS2 6.9%
CCOC(=O)c1ccc2c(c1)n(CC)c(/C=C/N(C)c1ccccc1)[n+]2CC -11%
CCn1c(/C=C/N(C)c2ccccc2)[n+](CC)c2ccc(Cl)cc21 -2.39%
COc1ccc(C(=O)N2CCN(Cc3ccccc3)CC2)cc1[N+](=O)[O-] -3.7%
O=C(NCCCn1ccnc1)c1ccc(Br)cc1 12.6%
Oc1c(I)cc(I)c2cccnc12 -1.32%
Clc1cc2cccnc2c2ccccc12 2.15%
Cc1ccc(S(=O)(=O)Nc2ccc(O)c3ncccc23)cc1 10.5%
Oc1c(Cl)cc(CN2CCCCC2)c2cccnc12 14.1%
O=c1oc2ccccc2c(O)c1Cc1cc(Cl)c2cccnc2c1O -10%
Cc1ccc(S(=O)(=O)Nc2ccc(O)c3cccnc23)cc1 6.3%
O=C(Oc1c(Cl)cc(Cl)c2cccnc12)c1cccs1 14.3%
O=C(Oc1ccc(Cl)c2cccnc12)c1ccco1 19.6%
CCC(=O)c1cc2c(cc1NC(=O)c1ccccc1)OCCO2 5.62%
CN(C)S(=O)(=O)c1ccc(N2CCCC2)c(C(=O)Nc2nc(-c3ccc(F)c(F)c3)cs2)c1 3.09%
Cc1ccc(CN2C(=O)NC(Cc3c[nH]c4ccccc34)C2=O)cc1 (centres undefined) 4.26%
COC(=O)c1cc(NC(=O)CC2SCCNC2=O)cc(C(=O)OC)c1 (centres undefined) -10.7%
COc1ccc(/C=N/Nc2cc(N(C)C)nc(N(C)C)n2)cc1 -15.8%
CC(C)(C)c1ccc(C(=O)N2CCC(C(=O)NCc3ccncc3)CC2)cc1 -6.15%
O=C(NCc1cccs1)c1cc(S(=O)(=O)N2CCCCC2)ccc1Cl 2.07%
COc1cc(C(=O)NCc2cccc3ccccc23)ccc1OCc1ccccc1 -2.04%
COc1ccc(/C(N)=N/O)c(OC)c1 -1.42%
Nc1ccc(-n2ccnc2)cc1 1.57%
CCCCOc1ccc(CSC(=N)N)cc1Cl 0.89%
COc1ccc(CSC(=N)N)cc1[N+](=O)[O-] 5.38%
COc1ccc(Br)cc1CSC(=N)N 5.81%
CCOc1ccc(Br)cc1CSC(=N)N 26.3%
CCCOc1ccc(Br)cc1CSC(=N)N 55.8%
CCOc1ccc(CSC(=N)N)cc1[N+](=O)[O-] 41%
C/C(=N\NC(=O)CNC(=O)c1ccc(F)cc1)c1ccco1 4.52%
Cc1ccc(NC(=O)N[C@@H](CC(C)C)C(=O)O)c(C)c1 -7.38%
O=C(NCc1ccccn1)Nc1ccccc1Cl -6.1%
CCN(CCN1CCCC1)C(=O)C1CCC(=O)N(CCCN2CCOCC2)C1 (centres undefined) 2.18%
CCCCCCn1c(N2CCCC2)nc2c1c(=O)[nH]c(=O)n2C 2.66%
O=C1CCCN1CCCNS(=O)(=O)c1ccccc1 10.7%
Cc1cc(C)nc(N/C(=N\S(=O)(=O)Cc2ccccc2)Nc2cccc(Cl)c2C)n1 8.54%
CC(C)(C)OC(=O)N1CCC[C@@H]1CO 1.69%
CC(C)CC(NC(=O)OC(C)(C)C)C(=O)NC(C(=O)N1CCCC1C(N)=O)C(C)C (stereo not drawn) (Boc-Leu-Val-Pro-NH2; configuration not given here) -6.98%
CCCC(=O)N1CC(=O)Nc2ccc(C)cc2C1c1ccccc1 (centres undefined) -6.57%
S=C(NCc1ccccc1)N1CCCCC1 0.84%
O=S(=O)(NCC(c1ccc2c(c1)OCO2)N1CCOCC1)c1ccc(Cl)cc1 (centres undefined) -2.72%
CC(=O)c1c(C)n([O-])c2ccc(C)cc2[n+]1=O 0.85%
CC(=O)c1c(C)n([O-])c2cc(C)ccc2[n+]1=O -0.54%
O=[n+]1c2c(n([O-])c3cc(F)c(F)cc31)CCCC2 -5.91%
COc1ccc2c(c1)[n+](=O)c(C(C)=O)c(C)n2[O-] 7.33%
Cc1ccc(NC2c3ncccc3C(=O)N2Cc2ccco2)c(C)c1 (centres undefined) -7.26%
O=C(CCSCCC(=O)N1CCCC1)N1CCCC1 0.69%
Cc1c(C)n2c(SCC(=O)NC3CCCCC3)nnc2[nH]c1=O 2.36%
CC(=O)c1c(N2CCN(c3ccc(F)cc3)CC2)nc(=S)n(Cc2ccccc2)c1C -9.08%
CCN(CC)CC(=O)Nc1ccc(-c2ccc(NC(=O)CN(CC)CC)c(OC)c2)cc1OC -5.12%
O=C(O)c1ccc(NC(=O)C(c2ccccc2)c2ccccc2)cc1 -7.69%
COc1cccc(C2c3[nH]c4ccccc4c3CCN2C(=O)Cn2cncn2)c1OC (centres undefined) -2.77%
CCN(CC)C(=O)Oc1nnc(SC(C)C)n1-c1ccc(Cl)cc1 -0.67%
